In all, about 69,000 compounds went through this assay and about 8,600 (12%) showed an effect of 50% or more. Only a selection was taken, and strong results are over-represented in it overall.
Test system: Plasmodium berghei
Assay: Screen against P. berghei liver stage (PbLuc), transformed with Luciferase, at 10uM
Type: functional, HepG2
Conditions: tested at 10 uM

How did the INHIBITION turn out when `CCc1nnc(CN(CC)C(=O)C2CC(=O)N(C3CCCC3)C2)o1` (centres undefined) was run?
The INHIBITION was 43.2%.

How did the INHIBITION turn out when `Cc1ncc(CNC(=O)N(C)Cc2ccc([S+](C)[O-])cc2)s1` (centres undefined) was run?
The INHIBITION was 40.5%.

How did the INHIBITION turn out when `Cc1cccc(S(=O)(=O)N2CCCc3c(c(=O)n(C)n3C)C2)c1` was run?
The INHIBITION was 70.4%.

`COc1cccc(C(=O)NCCCN2CCc3ccccc3C2)c1OC` was tested. Which INHIBITION did it give?
Its INHIBITION is 25.3%.

How did the INHIBITION turn out when `Cc1ccc(CN2CCCC3(CCN(Cc4ccc(C)o4)C3)C2)o1` (centres undefined) was run?
Its INHIBITION is 74.7%.

With `COc1c(CNCc2cccc(Cn3ccnc3C)c2)c(C)nn1C` as the compound, how does the INHIBITION read?
Its INHIBITION is 43.3%.

How did the INHIBITION turn out when `O=C(c1ccnnc1)N1CC[C@H]2[C@H]1CCN2S(=O)(=O)C1CC1` was run?
Its INHIBITION is 63.1%.

Which INHIBITION does the source give for `Cc1noc([C@H]2C[C@@H]3CCN(C(=O)c4cccn4C)C[C@H]3O2)n1` here?
The INHIBITION was 25.8%.

For `COCCN1CC(C(=O)N(CCN(C)C)Cc2ccc(C)s2)CC1=O` (centres undefined), which INHIBITION is on record?
The INHIBITION was 38.3%.

Which INHIBITION does the source give for `CCCn1ccnc1-c1cccc(NC2CCOC2)c1` (centres undefined) here?
The INHIBITION was 33.4%.

With `CC(C)c1cc(NC2CCN(C(=O)N3CCCC3)CC2)ncn1` as the compound, how does the INHIBITION read?
The INHIBITION was 74.7%.

For `COC(=O)c1ccc(N(C(=O)c2ccncc2)C(C)C)c(C)c1`, which INHIBITION is on record?
Its INHIBITION is 7.18%.

`CC(=O)NCCNC(=O)NCc1ccc(Br)cc1Cl` was tested. Which INHIBITION did it give?
Its INHIBITION is 4.41%.

With `CCOC(=O)CNC(=O)c1cc(-c2ccccc2)nc2ncnn12` as the compound, how does the INHIBITION read?
Its INHIBITION is -5.22%.

How did the INHIBITION turn out when `O=c1oc(-c2ccc(F)cc2)nn1CC1CCOC1` (centres undefined) was run?
The INHIBITION was 62.3%.

`O=C1CC(NS(=O)(=O)NCc2ccccc2)CN1c1ccccc1Cl` (centres undefined) was tested. Which INHIBITION did it give?
Its INHIBITION is 55%.

Which INHIBITION does the source give for `CCN1CCN(C2CCN(CC(=O)NCC(F)(F)F)CC2)C1=O` here?
The INHIBITION was -3.2%.

For `O=S(=O)(C1CC1)N1C[C@@H]2COC[C@]2(COc2ccccn2)C1`, which INHIBITION is on record?
The INHIBITION was 26.3%.

For `O=C(Nc1cccs1)NC(CCCO)c1ccccc1` (centres undefined), which INHIBITION is on record?
Its INHIBITION is 24.3%.

With `O=C(Cn1cc(I)cn1)NCC1CCC1` as the compound, how does the INHIBITION read?
Its INHIBITION is 27.5%.

With `CCN(Cc1ccc(N(C)C)cc1)S(=O)(=O)c1cc(Br)ccc1OC` as the compound, how does the INHIBITION read?
Its INHIBITION is 7.65%.

How did the INHIBITION turn out when `Cc1csc(C2CCCN(C(=O)c3cccc4c3OCO4)C2)n1` (centres undefined) was run?
Its INHIBITION is 27.6%.

For `Cn1cc(Cl)cc1C(=O)N1CCC2(CCCN(CC3CCC3)C2=O)C1` (centres undefined), which INHIBITION is on record?
The INHIBITION was 19.5%.

With `Cn1c(CN2CCCCCC2)cc(=O)c(O)c1CN1CCCC1` as the compound, how does the INHIBITION read?
Its INHIBITION is 63.1%.

How did the INHIBITION turn out when `CC(C(N)=O)N(C)CCCc1cc(-c2ccc(F)cc2)n(C)n1` (centres undefined) was run?
Its INHIBITION is -52.5%.

`CCn1cc(CN2CCC(c3ccncc3)CC2)cc1C#N` was tested. Which INHIBITION did it give?
The INHIBITION was 13%.

`CC(=O)NCCn1ccc(-c2ccccn2)n1` was tested. Which INHIBITION did it give?
Its INHIBITION is -13%.

For `COCc1cc(O)nc(C2CCCN(Cc3cc(OC)ccc3F)C2)n1` (centres undefined), which INHIBITION is on record?
Its INHIBITION is 52.3%.

`C=Cc1ccc(CN2C(=O)C3(CCNCC3)Nc3ccccc32)cc1` was tested. Which INHIBITION did it give?
Its INHIBITION is 87.8%.

For `Cc1c[nH]nc1C1CCCN1Cc1nccn1C` (centres undefined), which INHIBITION is on record?
Its INHIBITION is 18.4%.

How did the INHIBITION turn out when `CC(C)N1[C@H](Cn2cccn2)C[C@@H]2CN(C3CCOCC3)CC[C@@H]21` was run?
The INHIBITION was 33%.

`CSC(C)(C)CNC(=O)NC(c1nnc2n1CCC2)C(C)C` (centres undefined) was tested. Which INHIBITION did it give?
The INHIBITION was 21.5%.

`Cc1cc(NCCCc2c(C)noc2C)nc(N)n1` was tested. Which INHIBITION did it give?
The INHIBITION was 35%.

How did the INHIBITION turn out when `CN(C)c1ccc(C(=O)NCCCc2ccccn2)cn1` was run?
The INHIBITION was 62.8%.

How did the INHIBITION turn out when `COC(=O)C(NC(=O)CC(C)C)c1cc(F)ccc1F` (centres undefined) was run?
The INHIBITION was 15.6%.

Which INHIBITION does the source give for `CN(Cc1cccc2cccnc12)C1CCS(=O)(=O)C1` (centres undefined) here?
The INHIBITION was 36%.

`c1ccc(OCCSC2=NCCN2)cc1` was tested. Which INHIBITION did it give?
Its INHIBITION is 35%.

How did the INHIBITION turn out when `O=C(NCCn1ccnc1)N1CCCC1c1ccc2c(c1)OCCO2` (centres undefined) was run?
Its INHIBITION is -1.25%.

How did the INHIBITION turn out when `CC(C)Cc1nc(CN2CCOC(Cn3cncn3)C2)no1` (centres undefined) was run?
Its INHIBITION is 15.3%.

Which INHIBITION does the source give for `CN(C)CC(=O)N1CCC2(CC1)CN(c1ccsc1)C(=O)CO2` here?
The INHIBITION was 47.2%.

Which INHIBITION does the source give for `CC1c2ncc(CN3CCN(C)CC3)n2CCN1Cc1ccsc1` (centres undefined) here?
The INHIBITION was 27.3%.

`Cc1nc(CN2CCC(c3cc(N4CCCC4)ncn3)CC2)cs1` was tested. Which INHIBITION did it give?
Its INHIBITION is -37.9%.

How did the INHIBITION turn out when `Cc1nc(CN2CCOC(Cn3cncn3)C2)nc2ccccc12` (centres undefined) was run?
The INHIBITION was 21.1%.

For `CC(C)CN1CC(C(=O)NCc2ccnc(-n3cccn3)c2)CC1=O` (centres undefined), which INHIBITION is on record?
Its INHIBITION is 27.357%.

For `CC(C)(C)NC(=O)c1ccccc1NC(=O)c1ccncc1`, which INHIBITION is on record?
Its INHIBITION is 30.1%.

Which INHIBITION does the source give for `CC(C)S(=O)(=O)NC(=O)CC(c1ccccc1)C(F)(F)F` (centres undefined) here?
The INHIBITION was 31.3%.

With `Cc1ccc(OCCN(C)C(=O)CCCN2CCCC2=O)c(C)c1` as the compound, how does the INHIBITION read?
The INHIBITION was -12.6%.

`COc1ccc(F)cc1CSCC(=O)N(C)CCC#N` was tested. Which INHIBITION did it give?
Its INHIBITION is 13.6%.

How did the INHIBITION turn out when `CN(C)c1ccc(CNC2(c3ccc(F)cc3)CCOCC2)cc1F` was run?
The INHIBITION was 55.6%.

`Cc1cc(C(=O)N2CCCC2c2noc(C)n2)[nH]n1` (centres undefined) was tested. Which INHIBITION did it give?
The INHIBITION was 38.5%.

How did the INHIBITION turn out when `Cc1ccc(CN(C(=O)NC2CCS(=O)(=O)C2)C2CC2)o1` (centres undefined) was run?
Its INHIBITION is 2.79%.

With `Cc1nc2cc(CNC(=O)C3CC(=O)N(C4CCCC4)C3)ccc2n1C` (centres undefined) as the compound, how does the INHIBITION read?
The INHIBITION was 53.7%.

With `CCn1ncc2c1CCCC2NCc1ccc(C)s1` (centres undefined) as the compound, how does the INHIBITION read?
The INHIBITION was -21.9%.

For `CCN(CC)C(=O)c1cnc(Sc2nccn2C)c(Cl)c1`, which INHIBITION is on record?
Its INHIBITION is 48%.

For `CC(CN1CCCC1=O)NC(=O)c1ccc(-c2ccco2)[nH]c1=O` (centres undefined), which INHIBITION is on record?
The INHIBITION was 16.6%.

For `CC(=O)N1CCN(C(=O)CN2CCCC2Cn2nc(C)cc2C)CC1` (centres undefined), which INHIBITION is on record?
The INHIBITION was -14.6%.

`CNc1ncc(CN(C)C(=O)[C@@]23CNC[C@@H]2CN(C(=O)C2CC2)C3)cn1` was tested. Which INHIBITION did it give?
Its INHIBITION is -149%.

With `COc1ccc(NC(=O)CSc2nc(C)cc(C)n2)cn1` as the compound, how does the INHIBITION read?
Its INHIBITION is -5.69%.

Which INHIBITION does the source give for `CC1(C(=O)NC2CCCC2)CCCN(c2cnccn2)C1` (centres undefined) here?
Its INHIBITION is -4.51%.

For `CCCNC(=O)c1nn(CC)cc1Cl`, which INHIBITION is on record?
Its INHIBITION is 24.2%.

Which INHIBITION does the source give for `Cc1ccc(N2CC[C@@H]3O[C@@H](c4ccncn4)C[C@H]3C2)nn1` here?
The INHIBITION was 37.8%.

Which INHIBITION does the source give for `O=C(NC1CCCC1)c1cc(C2CCCNC2)n[nH]1` (centres undefined) here?
The INHIBITION was 9.98%.

For `COc1cccc(CC(=O)NCC(Cc2ccc(F)cc2)C(N)=O)c1` (centres undefined), which INHIBITION is on record?
The INHIBITION was 8.99%.

Which INHIBITION does the source give for `CC(C)c1nn(C)c(N(C)C)c1CNC1CCc2cc(F)ccc21` (centres undefined) here?
Its INHIBITION is -25.3%.

How did the INHIBITION turn out when `O=C([C@@H]1COC[C@H]2CN(C3CCCC3)C[C@H]21)N1CCCO1` was run?
Its INHIBITION is 35.4%.

With `CCC(=O)Nc1nnc(CCOc2ccccc2)s1` as the compound, how does the INHIBITION read?
The INHIBITION was -17.2%.

How did the INHIBITION turn out when `CCCn1nnnc1COc1cc(OC)ccc1C(N)=O` was run?
The INHIBITION was -15%.

`COc1ccc(C2=CCN(C(=O)CN(C)CC(N)=O)CC2)cc1` was tested. Which INHIBITION did it give?
The INHIBITION was 10.8%.

How did the INHIBITION turn out when `CC(C)(N)C(=O)N1CCCC1c1cncc(Oc2ccccc2)n1` (centres undefined) was run?
The INHIBITION was 26.3%.

How did the INHIBITION turn out when `CC(C)(NCCOc1ccc(CC#N)cc1)c1nccs1` was run?
Its INHIBITION is -6.34%.

With `COc1ccc(Cn2ccnc2)cc1F` as the compound, how does the INHIBITION read?
Its INHIBITION is -20.7%.

`O=C(COC[C@@H]1CC[C@H]2[C@H](CCN2Cc2ccco2)O1)N1CCCC1` was tested. Which INHIBITION did it give?
The INHIBITION was -54.9%.

With `COC(CNC(=O)C1CC1)c1ccc(C)s1` (centres undefined) as the compound, how does the INHIBITION read?
Its INHIBITION is 20.4%.

For `CN(CCc1ccccc1)Cc1c(C2CCNCC2)[nH]c2ncccc12`, which INHIBITION is on record?
The INHIBITION was 58.95%.
